What all share (assay type): functional
The target in assay [1] is Solute carrier family 2, facilitated glucose transporter member 1 (Homo sapiens) (UniProt P11166). Kind of assay: ST_JUDE_LEISH: Cytotoxicity at 2uM final concentration against transgenic Leishmania Mexicana promastigotes LmGLUT1 that are glucose transport deficient and complemented with the human glucose transporter GLUT1. Activity is measured by DNA content using SYBR green in vitro.

Assay [2] has as its target Hexose transporter 1 (Plasmodium falciparum) (UniProt O97467). Kind of assay: ST_JUDE_LEISH: Cytotoxicity at 2uM final concentration against transgenic Leishmania Mexicana promastigotes LmPfHT that are glucose transport deficient and complemented with the Plasmodium falciparum hexose transporter. Activity is measured by DNA content using SYBR green in vitro.
Assay [3] has as its target Glucose transporter (Leishmania mexicana) (UniProt O61059). Kind of assay: ST_JUDE_LEISH: Cytotoxicity at 2uM final concentration against transgenic Leishmania Mexicana promastigotes LmGT2 that are glucose transport deficient and complemented with the L. Mexicana glucose transporter 2. Activity is measured by DNA content using SYBR green in vitro.

SMILES strings stand for the structures.

Sequence of Solute carrier family 2, facilitated glucose transporter member 1 (Homo sapiens) (P11166 whole entry): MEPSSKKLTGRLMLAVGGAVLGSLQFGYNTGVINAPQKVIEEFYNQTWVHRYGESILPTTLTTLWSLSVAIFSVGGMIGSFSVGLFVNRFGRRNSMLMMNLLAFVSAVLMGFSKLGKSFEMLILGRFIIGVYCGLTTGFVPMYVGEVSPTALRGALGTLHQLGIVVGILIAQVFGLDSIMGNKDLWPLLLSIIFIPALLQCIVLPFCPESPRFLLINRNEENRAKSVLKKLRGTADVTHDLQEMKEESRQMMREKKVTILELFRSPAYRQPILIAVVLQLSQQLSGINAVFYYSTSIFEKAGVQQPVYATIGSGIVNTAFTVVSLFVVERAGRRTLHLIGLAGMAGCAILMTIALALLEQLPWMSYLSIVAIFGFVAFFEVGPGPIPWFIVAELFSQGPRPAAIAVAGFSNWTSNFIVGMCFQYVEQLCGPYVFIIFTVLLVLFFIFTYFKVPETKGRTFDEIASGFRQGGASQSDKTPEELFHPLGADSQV

On to `CC(=O)Nc1ccc(-c2nc3ccc(-c4nc5ccc(NC(C)=O)cc5[nH]4)cc3[nH]2)cc1`, for which the inhibition was found to be 5.99% in assay [1], 3.79% in assay [2] and 5.3% in assay [3].
Taken in the same sequence, the figures for `CN(C)CCN(C)Cc1ccc(-c2ccc(NS(=O)(=O)c3cccc4cccnc34)cc2)cc1` were 9.5%, 9.32% and 3.58%.
`O=C(CCn1cncn1)N1CCCC(c2[nH]c3ccccc3c2-c2ccncc2)C1` (stereo not given): the inhibition in assay [1] was -2.2%; in assay [2], -3.57%; in assay [3], 1.39%.
On to `COc1cc(Cc2cnc(N)nc2N)cc(OC)c1OCCCCCN1C(=O)c2ccccc2C1=O`, for which the values for the inhibition in assay [1], in assay [2] and in assay [3] were 3.29%, -0.4% and 0.36%, respectively.
As for `Cc1ccc2c(O)c([N+](=O)[O-])c(O)nc2c1`, the inhibition in assay [1] is -1.72%; in assay [2] it was 1.03%; in assay [3], 1.6%.
On the same counts, the results for `Cc1cc(N[C@@H](CC(C)C)C(=O)NCc2cccc(F)c2)nc(NCCc2ccccc2)n1` are 3.97%, 4.78% and 2.16%.
Taken in the same sequence, the figures for `Cc1ncc([N+](=O)[O-])n1CCOC(=O)NC(Nc1ccc(Br)cc1)C(Cl)(Cl)Cl` (stereo not given) were 2.8%, 0.15% and -1.63%.
On to `O=C(CNC(=O)c1ccc(O)cc1)Nc1ccc(-c2cccc(-c3nc4cc(C(F)(F)F)ccc4[nH]3)c2)cc1`, for which the inhibition was found to be 8.61% in assay [1], 8.61% in assay [2] and 8.38% in assay [3].
Regarding `COc1cc(CN2CCC(C(=O)Nc3ccc(-c4cccc(C)c4)cc3)CC2)ccc1O`, the inhibition in assay [1] came out at 8.11%; in assay [2], 7.03%; in assay [3], 4.91%.
Taken in the same sequence, the figures for `CC1CN(Cc2csc(Nc3ccccc3)n2)CC(C)O1` (stereo not given) were -0.51%, 0.99% and 3.5%.
On the same counts, the results for `CCOCn1c(-c2ccccc2)cc2c3c(N)nc(N)nc3ccc21` are 98.3%, 100% and 101%.
For `CCN(CC)CCNc1nccc(N(C)c2ccc(NC(=O)Nc3cc(C(F)(F)F)ccc3F)cc2)n1`, the inhibition in assay [1] was found to be 5.98%; in assay [2], 2.93%; in assay [3], 0.26%.
Taken in the same sequence, the figures for `CCc1nc(N)nc(N)c1-c1ccc(Cl)cc1` were 2.26%, 3.31% and 3.36%.
In the case of `Cc1ccnc2nc(C(=O)Nc3cc(C(F)(F)F)ccc3N3CCCCC3)nn12`, the inhibition amounted to 1.48% in assay [1], 2.09% in assay [2] and 1.77% in assay [3].
On to `Cc1ccc2nc(C)cc(N/N=C/c3ccc([N+](=O)[O-])o3)c2c1`, for which the values for the inhibition in assay [1], in assay [2] and in assay [3] were 14.9%, 12.8% and 9.98%, respectively.
On the same counts, the results for `O=C(N[C@H]1CCN(CCc2ccc(O[C@H]3CCNC3)c(Cl)c2)C1)c1ccc(Cl)c(Cl)c1` are 1.64%, 1.22% and 3.35%.
Regarding `Cc1cccc2nc(-c3cccc(-c4cccc(CNCCNC(=O)c5ccnn5C)c4)c3)[nH]c12`, the values for the inhibition in assay [1], in assay [2] and in assay [3] were -1.89%, -1.71% and -2.41%, respectively.
On the same counts, the results for `COc1ccc(CN2CCCC(OC(c3ccc(F)cc3)c3ccc(F)cc3)C2)c(O)c1` (stereo not given) are 9.08%, 8.89% and 9.65%.
`CS(=O)(=O)c1cccc(-c2ccc3oc(C(N)=O)c(NC(=O)c4cccs4)c3c2)c1`: the inhibition in assay [1] amounted to 7.71%; in assay [2], 6.5%; in assay [3] it was 5.71%.
With `O=C(Nc1ccc(Cl)cc1)Nc1cccc(CCNCc2ccccc2)c1`, the inhibition in assay [1] was 0.95%; in assay [2], 0.57%; in assay [3] it was 1.38%.
Taken in the same sequence, the figures for `Cc1ccc2cc(NCCCCCCCCON3C(N)=NC(N)=NC34CCCCC4)ccc2n1` were 8.51%, 8.23% and 9.59%.
On the same counts, the results for `COc1ccc([N+](=O)[O-])cc1N(Cc1ccccc1-c1ccccc1)S(=O)(=O)c1ccc(C(F)(F)F)cc1[N+](=O)[O-]` are 8.36%, 5.46% and -1.25%.
Regarding `Cc1nc(N)nc(N)c1OCCCCOc1ccccc1`, the inhibition worked out at 3.87% in assay [1], 2.98% in assay [2] and 2.4% in assay [3].
As to `COc1cccc(C(=O)Nc2ccc(Nc3nc(C)cc(N(C)C)n3)cc2)c1`, the inhibition in assay [1] was found to be 12.8%; in assay [2], 9.13%; in assay [3], 7.09%.
On the same counts, the results for `CC1CN(c2cnn(Cc3ccc(NC(=O)Nc4ccc(F)cc4[N+](=O)[O-])cc3)c(=O)c2Cl)CC(C)N1` (stereo not given) are 2.34%, 1.28% and 2.58%.
On the same counts, the results for `CCc1cc2c3c(N)nc(N)nc3ccc2n1CC` are 40.4%, 58% and 39.4%.
On the same counts, the results for `Cn1cccc1CCNCc1ccc(-c2cccc(-c3nc4cc(F)ccc4[nH]3)c2)cc1` are 3.65%, 3.24% and 3.01%.
Regarding `COc1c(C2CCN(CCCCNC(=O)c3ccc(-c4ccc(Cl)cc4)c(OCCN(C)C)c3)CC2)ccc2c1CCCC2`, the inhibition was determined as 9.22% in assay [1], 14.4% in assay [2] and 18.8% in assay [3].
On the same counts, the results for `COCCN(C)CCCOc1cc2c(cc1OC)ncn2-c1cc(OCc2ccccc2C(F)(F)F)c(C(N)=O)s1` are 2.27%, 4.55% and 1.49%.
Take `CCC(C(=O)Nc1ccccc1)n1nc(-c2ccc(C)c(S(=O)(=O)N3CCCCC3)c2)ccc1=O` (stereo not given): the inhibition in assay [1] was 3.12%; in assay [2], 4.1%; in assay [3], 4.74%.
On the same counts, the results for `FC(F)(F)c1ccc2c(NCCNc3ccnc4cc(C(F)(F)F)ccc34)ccnc2c1` are 2.33%, 0.31% and 0.92%.
On the same counts, the results for `COc1ccc2nccc(N3CCC(SCCNCc4ccc5c(n4)NC(=O)CO5)C3)c2n1` (stereo not given) are 0.4%, 2.93% and 2.08%.
As for `O=C(NC1CCCCCC1)[C@@H]1CCCN1C(=O)c1ccc(O)c(-c2ccc(Cl)c(Cl)c2)c1`, the inhibition in assay [1] is 0.09%; in assay [2], 2.12%; in assay [3], -1.06%.
On the same counts, the results for `Oc1ccc(CCNc2nc(NCCCOc3cc(CN4CCCCC4)ccc3F)nc(N3CCNCC3)n2)cc1` are 1.98%, 4.72% and 5.14%.
On the same counts, the results for `Cc1cc(NC(=O)c2cccs2)ccc1OC1CCN(Cc2ccc(C#N)cc2)CC1` are -0.77%, 1.49% and -0.42%.

Source of the values: ChEMBL document CHEMBL3433997, “St. Jude Leishmania screening dataset” (2016).
